MITF TRPM1 inh = MITF TRPM1 promoter inhibition in SK-MEL-5 cells | SK-MEL-5 TRPM1 promoter luciferase, 24 h | inhibition, % at 12.5 µM | actives 0.83% (n = 330,000) | AID 488899;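 active = mean inhibition across replicates of 60% or more, whatever share of single replicates reaches that level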
ABHD5-PLIN5 inh = inhibitors of human ABHD5-perilipin-5 interaction | Q00G26+Q8WTS1 | Split G. princeps luciferase complementation, luminescence, 4 h | inhibition, % at 4 µM | actives 0.78% (n = 360,000);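 active = inhibition above the mean inhibition across every tested compound plus 3 SD, cut at about 22% in these data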
Target sequence (Q00G26 whole entry, looked up): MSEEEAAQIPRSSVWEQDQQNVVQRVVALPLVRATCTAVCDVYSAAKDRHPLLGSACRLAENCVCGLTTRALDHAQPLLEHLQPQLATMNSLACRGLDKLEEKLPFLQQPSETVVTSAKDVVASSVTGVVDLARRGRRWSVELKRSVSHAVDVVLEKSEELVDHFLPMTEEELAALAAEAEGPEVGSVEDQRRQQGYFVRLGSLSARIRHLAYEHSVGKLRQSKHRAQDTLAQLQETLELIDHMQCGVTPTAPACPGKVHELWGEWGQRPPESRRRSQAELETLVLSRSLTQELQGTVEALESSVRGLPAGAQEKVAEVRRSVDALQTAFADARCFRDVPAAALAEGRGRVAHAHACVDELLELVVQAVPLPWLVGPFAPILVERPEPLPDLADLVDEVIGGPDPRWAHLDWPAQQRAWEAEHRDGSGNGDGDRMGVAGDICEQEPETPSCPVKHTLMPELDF
Target sequence (Q8WTS1 whole entry, looked up): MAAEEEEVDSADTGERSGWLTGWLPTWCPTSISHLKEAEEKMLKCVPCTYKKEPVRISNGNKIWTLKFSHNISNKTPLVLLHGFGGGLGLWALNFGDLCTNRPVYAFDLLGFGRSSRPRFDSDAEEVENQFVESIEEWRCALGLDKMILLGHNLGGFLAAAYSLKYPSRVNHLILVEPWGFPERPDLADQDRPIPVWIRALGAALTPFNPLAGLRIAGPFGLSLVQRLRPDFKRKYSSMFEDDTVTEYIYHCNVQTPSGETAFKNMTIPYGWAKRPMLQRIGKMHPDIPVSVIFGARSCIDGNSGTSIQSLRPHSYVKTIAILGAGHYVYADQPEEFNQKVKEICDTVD
Peg3 prom inh = Peg3 promoter activity inhibition; HeLa PEG-Prom luciferase reporter, luminescence, overnight; inhibition, % at 20 µM; actives 1.7% (n = 360,000);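 active = inhibition of at least 50% at 20 µM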
Shn3 3UTR inh = Schnurri-3 reporter inhibition in Clone20 osteoblasts; Clone20 osteoblast Shn3 3'UTR firefly luciferase, 24 h; AID 588674; inhibition, % at 12.5 µM; actives 0.52% (n = 360,000);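 active = mean inhibition of at least 75% with every replicate also reaching 75%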
EWS-Fli block = inhibitors of EWS/Fli oncoprotein transcriptional activity. actives 0.67% (n = 350,000). A673 NR0B1-luciferase reporter, viability-normalised. AID 651661. inhibition, % at 12.6 µM;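 active = mean inhibition of at least 50% after viability correction, with every replicate also passing that limit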;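 note: firefly luciferase signal divided by Alamar Blue viability fluorescence both relative to DMSO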
PAX8 inh HTS = lowers PAX8-driven luciferase in RMG-I cells; RMG-I TPO-luciferase reporter, SteadyGlo, 24 h; inhibition, % at 12.6 µM; actives 1.2% (n = 360,000); AID 652154;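 active = mean replicate inhibition at least 60% with every replicate also reaching 60%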;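 note: luciferase light reporting Pax8 driven TPO promoter activity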
Numbers stand for hits; i = inactive; ? = inconclusive; nt = not tested or not shown. Most compounds without a hit are left out; they make up all but 3% or so of the library.

SMILES	MITF TRPM1 inh	ABHD5-PLIN5 inh	Peg3 prom inh	Shn3 3UTR inh	EWS-Fli block	PAX8 inh HTS
NC(CCc1ccccc1)c1csc(NC(=O)Nc2cccc(C(F)(F)F)c2)n1 (stereo not given)	nt	i	95	i	i	i
CCCC#Cc1ccc2c(c1)O[C@@H](CN(C)C(=O)COC)[C@H](C)CN([C@H](C)CO)S2(=O)=O	nt	nt	nt	nt	i	nt
CC(C)C(N)c1csc(NC(=O)Nc2ccc(OC(F)(F)F)cc2)n1 (stereo not given)	nt	i	97	i	i	i
CCC(=O)N1CCCCN2[C@H](CO)[C@@H](c3ccc(C#Cc4ccccc4F)cc3)[C@@H]2C1	nt	nt	nt	nt	i	i
COc1cccc(C2=NNC(=NCc3ccccc3)SC2)c1	i	i	i	i	i	i
CC(C)(C)c1ccc(OCC(=O)NNC(=O)C2CCCO2)cc1 (stereo not given)	i	i	i	i	i	i
O=C(NCCCn1ccnc1)c1ccccc1Cl	i	i	i	i	i	i
CC(C)(c1ccccc1)c1ccc(OCCCN2CCNCC2)cc1	i	i	79	i	i	i
COc1ccc(NC(=O)N(C)[C@H]2C[C@H]3c4[nH]c5ccc(-c6ccc(OC)cc6)cc5c4CCN3C[C@H]2[C@H](C)O)cc1	nt	i	98	i	i	i
C/C=C/COC(=O)c1[nH]c2c(c1C)C(=O)CC(c1ccco1)C2 (stereo not given)	nt	i	i	i	i	i
CC(NCC(O)COC1CCC(C(C)(C)C)CC1)c1ccccc1 (stereo not given)	i	i	64	i	i	i
COc1ccc(C)cc1S(=O)(=O)N(C)CC(=O)N1CCN(C)CC1	i	i	i	i	nt	nt
C[C@@H]1CN([C@@H](C)CO)C(=O)c2cccc(NS(C)(=O)=O)c2O[C@H]1CN(C)S(=O)(=O)c1ccc(F)cc1	nt	nt	nt	nt	i	nt
CC[n+]1c(C=C2C=C(C)OC(C)=C2)sc2ccccc21	73.9	i	i	i	?	84.5
CN1C(=O)c2cc(NS(=O)(=O)c3ccc(Cl)cc3)ccc2OC[C@H]2O[C@@H](CC(=O)N3CCc4ccccc4C3)CC[C@@H]21	nt	nt	nt	nt	i	74
COc1cccc(S(=O)(=O)Nc2ccc3c(c2)[C@H]2C[C@@H](CC(=O)NCc4ccc(Cl)cc4)O[C@H](CO)[C@H]2O3)c1	nt	nt	nt	nt	i	63.4
Cc1nc([N+](=O)[O-])c(NCCO)n1Cc1ccccc1	i	i	i	i	i	i
CC(=O)C1(O)C(C)CC2C3CC=C4CC(O)CCC4(C)C3CCC21C (stereo not given)	i	i	i	i	i	i
Cc1ccc(NS(=O)(=O)c2ccc(NC(=O)CN(c3cc([N+](=O)[O-])ccc3C)S(C)(=O)=O)cc2)c(C)c1	i	i	50	i	i	i
COc1ccc(CN(C)C[C@@H]2Oc3c(NC(=O)C4CCCCC4)cccc3C(=O)N([C@H](C)CO)C[C@H]2C)cc1	nt	nt	nt	nt	i	64
O=C1Nc2cc(C(=O)NCCN3CCCCCC3)ccc2S/C1=C/c1ccccc1F	nt	i	99	i	73	i
COc1ccc(NC(=O)Cc2ccc(Cl)c(Cl)c2)cn1	i	i	i	i	i	i
C/C=C/c1cnc2c(c1)C(=O)N([C@H](C)CO)C[C@@H](C)[C@H](CN(C)C(=O)Nc1ccc(C(F)(F)F)cc1)O2	nt	nt	nt	nt	i	nt
CC(C)NC(=O)N1[C@H](CO)[C@H](c2ccccc2)C12CN(C(=O)c1ccccn1)C2	nt	nt	nt	nt	i	nt
O=C1/C(=C/c2ccccc2F)SC(=S)N1CC(=O)N1CCCCC1c1cccnc1 (stereo not given)	i	i	75.6	i	i	100.1
C=C1CCC[C@]2(C)C[C@H]3OC(=O)C(CN4CC(C)OC(C)C4)[C@H]3C[C@@H]12 (stereo not given in full)	i	i	i	i	i	i

Assay outcomes as filed in PubChem BioAssay.
